Most compounds without a hit are left out; they make up all but 21% or so of the library.
Pf growth 48h – inhibits P. falciparum growth in the first generation, 48 h; 310,000 compounds, 5.9% hits; P. falciparum luciferase growth in erythrocytes, 48 h; Potency, µM (titrated, usually from 28.7 µM), most hits filed as inhibitors; AID 504832
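Cell-based growth assay: transgenic P. falciparum expressing firefly luciferase, cultured in red cells within RPMI 1640 containing 0.5% w/v Albumax, 24 mM bicarbonate and gentamycin. A drop in luciferase activity indicates inhibition.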
Pf growth 96h – P. falciparum growth inhibition at 96 hours | P. falciparum luciferase reporter growth, 96 h | Potency, µM (highest dose often 28.7 µM), usual class: inhibitors | 320,000 compounds, 6.9% hits
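Parasite growth measured via integrated firefly luciferase reporter in P. falciparum. Infected erythrocytes at 2% hematocrit, 0.05% parasitemia final were treated 96 hours at 37 C under 5% CO2, and luminescence was read.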
Shiga inhibitor – Shiga toxin inhibition. inhibition, % at 38.7 µM. Vero cells, Shiga toxin protein synthesis inhibition reporter. 290,000 compounds, 9.2% hits; in the data active = inhibition mostly above about 28%, no sharp cut-off; inactive = mostly below about 43%
Giardia FBPA inh – inhibitors of Giardia lamblia fructose-1,6-bisphosphate aldolase; 290,000 compounds, 0.71% hits; A8B2U2; Potency, µM (doses to about 59.6 µM), hits mostly inhibitors; purified Giardia FBPA; note: nearly all actives have a fitted effect of over 55% in size
Target sequence (A8B2U2 whole entry, looked up): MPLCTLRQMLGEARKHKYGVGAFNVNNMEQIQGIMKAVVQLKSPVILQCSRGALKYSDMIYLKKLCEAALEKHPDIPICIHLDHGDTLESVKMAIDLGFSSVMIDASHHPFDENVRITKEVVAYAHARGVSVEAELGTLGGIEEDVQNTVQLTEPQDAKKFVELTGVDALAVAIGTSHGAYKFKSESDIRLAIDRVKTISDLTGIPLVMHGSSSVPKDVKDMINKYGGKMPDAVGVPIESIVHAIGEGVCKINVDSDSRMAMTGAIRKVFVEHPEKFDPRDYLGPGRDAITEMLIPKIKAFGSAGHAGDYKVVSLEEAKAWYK
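40 nM FBPA preincubated 10 min at RT with compound (up to 57.5 uM final), then substrate plus GAPDH/TPI/NAD/arsenate coupling and diaphorase/resazurin added. Fluorescence read after 20 min at RT, 525/598 nm.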
Cycloheximide cs – counter-screen for Shiga toxin inhibitors: cycloheximide protein synthesis inhibition; cell reporter, cycloheximide protein synthesis inhibition counterscreen; max response, %; 300,000 compounds, 12% hits; in the data active = max response mostly above about 13%, no sharp cut-off; inactive = mostly below about 14%; note: read at 38.3 µM for the half of the compounds with a filed dose
NS1 inh – inhibitors of influenza NS1 protein function. Potency, µM (doses to about 46.1 µM). 270,000 compounds, 0.4% hits; calls by dose curve; note: actives are rising curves; nearly all actives have a fitted effect of over 50% in size
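Compounds were scored for reversing the slow growth caused by influenza A NS1 in S. cerevisiae, measured by optical density at 600 nm. Assay medium contained 2% galactose at pH 6.0; NS1-free yeast of the same strain were the positive control.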
A number is an active result; n = inactive; u = inconclusive; x = no result shown; [ ] = remark or other dose. Unless noted, calls come from the whole dose curve; as a rule, active = well fitted curve in the direction sought with a large enough effect; inconclusive = small, poorly fitted or top-dose-only effect, or another doubt; inactive = no such curve, though single readings can be large; an effect the other way counts as inactive or inconclusive.

SMILES	Pf growth 48h	Pf growth 96h	Shiga inhibitor	Giardia FBPA inh	Cycloheximide cs	NS1 inh
Cc1ccc(-c2cc(C(=O)N/N=C/c3c(C)nn(C)c3C)c3ccccc3n2)cc1C	x	u	n	n	19.0	n
Cc1nc(SCC(=O)N2CCc3ccccc32)n[nH]1	n	u	n	n	33	n
CCN(C(=O)C1CCCN(c2ncnc3c2nc2n3CCCCC2)C1)c1cccc(Cl)c1 (stereo not given)	u	u	n	n	n	n
CCN1CCN(c2nc(N)c([N+](=O)[O-])c(Nc3cccc(C)c3)n2)CC1	n	n	n	n	n	n
O=S(=O)(NCc1ccccn1)c1ccccn1	n	n	n	n	n	n
O=C(NC(=S)Nc1ccccc1Br)C1CCC1	n	u	50.1	n	43.2	n
Cn1c(=O)c2c(nc(Br)n2Cc2ccccc2Cl)n(C)c1=O	n	u	n	n	n	n
CCS(=O)(=O)N1Cc2ccccc2CC1C(=O)Nc1ccc(F)c(F)c1 (stereo not given)	n	n	81.8	n	37.0	n
COc1cc(-c2cc(C(=O)Nc3cc(S(=O)(=O)N4CCOCC4)ccc3C)c3ccccc3n2)cc(OC)c1OC	2.9µM	1µM	x	x	x	x
COc1ccc(-c2c(-c3ccc(O)cc3O)n[nH]c2C)cc1OC	x	u	n	n	n	u
CCCCOc1cc(C(=O)NCCN(CC)CC)c2ccccc2n1	13µM	10µM	n	n	n	n
C#CCOc1ccc(C(=O)N(C)c2ccccc2I)cc1	x	x	n	n	n	x
C=CCS(=O)(=O)N1CCCC(N(C)CCc2ccc(OC)c(OC)c2)C1 (stereo not given)	u	5.2µM	n	n	n	n
COc1ccc(/C=N/NC(=O)C(=O)Nc2ccccn2)cc1OC	n	u	n	n	n	n
Oc1ccccc1N1CCN(C(c2ccccc2)c2ccccc2)CC1	u	u	n	n	n	n
OCCC1CN(Cc2ccc3c(c2)CCO3)CCN1Cc1ccc(F)cc1 (stereo not given)	n	u	n	n	n	n
COc1ccc(C(C)(C)C)cc1NC(=O)c1ccc2ncsc2c1	n	u	72.3	n	27.0	n
COc1cc2[nH]c(C(=O)N3CCN(C)CC3)cc2c(OC)c1OC	x	n	n	n	n	n
CCN(Cc1ccccc1)C(=O)CCc1nnc(CCCc2ccccc2)o1	n	n	57	n	22	n
CSc1ccccc1NC(=O)c1cc2ncc(Br)cn2n1	n	n	94	n	18	n
CC(C)=CCC/C(C)=C/COc1c2ccoc2cc2oc(=O)ccc12	x	x	n	x	n	x
O=[N+]([O-])c1ccc2[nH]c3nc4ccccc4nc3c2c1	n	n	n	n	n	n
COc1ccccc1NC(=O)C1CCCN(S(=O)(=O)c2cnc[nH]2)C1 (stereo not given)	x	n	n	n	n	n
Cc1ccc2sc(NNC(=O)c3cc(-c4cccs4)nc4ccccc34)nc2c1C	u	10µM	n	n	n	n
N/C(=C\C(=O)c1cc(Cl)ccc1O)C(Cl)(Cl)Cl	2.9µM	10µM	n	n	13	n
SMILES	Pf growth 48h	Pf growth 96h	Shiga inhibitor	Giardia FBPA inh	Cycloheximide cs	NS1 inh
COc1cccc(-c2nnn(CC(=O)O)n2)c1	n	u	n	n	n	n
C=CCC1(C(=O)NCCO)CCN(C(=O)OC(C)(C)C)CC1	n	n	n	n	n	n
C/C(=N\NC(=O)c1ccc(C)cc1C)c1ccc(-n2ccnc2)cc1	n	u	n	n	27	n
COc1cc(C(=O)N(Cc2ccc(F)cc2)C2CCS(=O)(=O)C2)cc(OC)c1OC (stereo not given)	u	8.3µM	n	n	n	n
Cc1ccc(CNC(=O)C2CC3Cn4c(nc5cc(Cl)c(Cl)cc54)C3N2C)o1 (stereo not given)	n	n	n	n	n	n
CC(C)C[C@@H](COc1ccccc1)N1CCN(C)CCC1=O	n	n	n	n	n	n
CCCOc1ccccc1/C=C(\C#N)C(=O)Nc1cccc(C)n1	n	u	28.6	n	13.9	n
COc1cc2c(cc1NC(=O)c1ccco1)CCCC2	x	x	57	n	52	n
Cn1cnc(S(=O)(=O)Nc2ccc(OC(F)F)cc2)c1	n	n	n	n	n	n
COc1ccc2[nH]c(=O)c(CN(C3CCCCC3)C(c3nnnn3Cc3ccco3)C(C)C)cc2c1 (stereo not given)	13.1µM	n	n	n	n	n
CCC(=O)C1=C(c2ccc(OC)c(OC)c2)N(C(=O)CC)n2c(CC)nnc2S1	x	x	n	x	n	x
CCN(Cc1ccccc1)C(=O)CCCOc1ccccc1	n	n	77	n	26	n
Cc1ccc(NC(=O)c2ccc(COc3ccccc3[N+](=O)[O-])o2)nc1	n	n	x	x	x	x
O=C(Nc1ccc2oc(-c3ccncc3)nc2c1)c1ccc([N+](=O)[O-])o1	6.57µM	u	53.5	n	31.6	n
Cc1cc(CNC(=O)c2ccc(C)c([N+](=O)[O-])c2)c2ccccc2n1	n	u	n	n	n	n
CC(=O)c1sc2nc(-c3ccccc3)cc(C)c2c1N	n	n	n	n	n	n
CC(Cc1ccsc1)NC(=O)CCc1nnc(COc2ccccc2)o1 (stereo not given)	n	n	n	n	19	n
CCc1nc2ccccc2c(C(=O)OCC(=O)N2CC(C)OC(C)C2)c1C (stereo not given)	n	u	x	x	x	x
CCCNC(=O)CSc1nc(-c2cccs2)cc(C(F)(F)F)n1	n	8.28µM	n	x	n	n
CN(C(=O)CSc1nc2ccccc2s1)c1c(N)n(Cc2ccccc2)c(=O)[nH]c1=O	u	n	n	n	n	n
CCCNC(=O)c1ccc2c(c1)C1C3CCC(C3)C1C(c1ccccc1)N2 (stereo not given)	9.28µM	x	n	n	n	n
Cc1ccc(NC(=O)[C@@H]2CCCN2S(=O)(=O)c2ccccc2F)cc1	n	n	n	n	n	n
COc1ccc2c(c1)C(=O)[C@@H](OC(=O)NC1CCCC1)[C@H](c1ccc(OC)c(Br)c1)O2	x	x	x	n	x	x
CN(CCc1ccc(Cl)c(Cl)c1)C[C@@H](O)COc1ccc(NS(C)(=O)=O)cc1	x	x	x	n	x	x
Cc1ccccc1C1=NCC(=O)N(CC(=O)NCc2ccco2)c2sc3c(c21)CCCC3	u	n	n	n	15	n
SMILES	Pf growth 48h	Pf growth 96h	Shiga inhibitor	Giardia FBPA inh	Cycloheximide cs	NS1 inh
Cc1ccc(-c2nc3sc4c(c3c(=O)n2N)CCCC4)cc1	x	7.38µM	n	n	59.2	n
CO[C@H]1/C=C/O[C@@]2(C)Oc3c(C)c(O)c4c(O)c(c(/C=N\N5CCN(C6CCCC6)CC5)c(O)c4c3C2=O)NC(=O)/C(C)=C\C=C\[C@H](C)[C@H](O)[C@@H](C)[C@@H](O)[C@@H](C)[C@H](OC(C)=O)[C@@H]1C	n	n	x	x	x	x
CCN(C(=O)COC(=O)CCC(=O)c1ccccc1)c1c(N)n(Cc2ccccc2)c(=O)[nH]c1=O	n	n	x	x	x	x
Cc1sc2ncnc(SCC(=O)N(C(C)C)C(C)C)c2c1C	n	n	n	n	n	n
Cc1cc(NC(=O)Nc2ccc(C)c(C)c2)no1	n	n[5.75 µM]	97	n	43	n
COc1ccc(-c2nnc3ccc(SC)nn23)cc1	n	4.7µM	n	n	n	n

Source: PubChem (National Center for Advancing Translational Sciences (NCATS))
